# Assay results reported in article PMC7862700, “An all-to-all approach to the identification of sequence-specific readers for epigenetic DNA modifications on cytosine”.
# Key:
# Assay in all cases: DAPPL (digital affinity profiling via proximity ligation, sequencing); 10 mM Tris-HCl pH 7.5, 50 mM NaCl, 1 mM DTT, 4% glycerol, room temperature, 30 min; GST-TFs on glutathione beads, 16-mer random dsDNA library, 0.1% formaldehyde crosslink after washing; high values mean tight binding
# Conditions in all cases: protein: recombinant; tags: N-terminal GST; dsDNA, one strand shown
# FLI1 = target: T1, FLI1 (Homo sapiens, UniProt Q01543 1-452)
# T1 sequence: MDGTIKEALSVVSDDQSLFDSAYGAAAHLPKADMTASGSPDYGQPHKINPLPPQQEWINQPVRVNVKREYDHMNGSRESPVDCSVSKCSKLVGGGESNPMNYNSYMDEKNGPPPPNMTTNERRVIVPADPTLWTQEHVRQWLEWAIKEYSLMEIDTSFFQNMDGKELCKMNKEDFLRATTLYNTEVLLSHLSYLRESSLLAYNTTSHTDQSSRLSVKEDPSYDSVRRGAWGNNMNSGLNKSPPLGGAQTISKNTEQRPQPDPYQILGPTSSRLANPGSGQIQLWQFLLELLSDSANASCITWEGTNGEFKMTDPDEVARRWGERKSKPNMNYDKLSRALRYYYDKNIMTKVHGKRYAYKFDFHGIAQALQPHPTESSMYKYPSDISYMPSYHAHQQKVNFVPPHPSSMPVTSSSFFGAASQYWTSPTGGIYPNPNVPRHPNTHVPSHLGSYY
# Outline: (§1)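 Pools were built from human transcription factors expressed in yeast as GST fusions, captured on glutathione beads and DNA-barcoded, along with a tag-only sample. Incubation with 200 nmole of a 16-mer random double-stranded DNA library lasted 30 min at room temperature in Tris/NaCl/DTT/glycerol buffer, and was followed by washing, 0.1% formaldehyde crosslinking, proximity ligation, PCR amplification and Illumina NextSeq500 sequencing. Binding signal is the quotient of each hexamer's read frequency for a factor and its frequency for the tag-only sample.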
# ELK1 = target: T2, ELK1 (Homo sapiens, UniProt P19419 1-428)
# T2 sequence: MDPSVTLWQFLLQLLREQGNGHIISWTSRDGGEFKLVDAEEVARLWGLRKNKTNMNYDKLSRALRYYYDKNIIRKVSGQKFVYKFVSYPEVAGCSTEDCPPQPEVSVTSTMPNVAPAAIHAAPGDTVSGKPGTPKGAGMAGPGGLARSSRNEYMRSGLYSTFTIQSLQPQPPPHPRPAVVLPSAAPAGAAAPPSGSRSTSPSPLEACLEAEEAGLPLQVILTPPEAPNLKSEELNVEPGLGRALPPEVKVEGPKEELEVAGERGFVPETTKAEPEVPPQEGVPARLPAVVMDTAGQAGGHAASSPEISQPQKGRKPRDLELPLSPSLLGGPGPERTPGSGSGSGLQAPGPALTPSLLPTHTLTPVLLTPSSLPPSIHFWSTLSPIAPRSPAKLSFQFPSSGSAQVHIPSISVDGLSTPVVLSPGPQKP
# Outline: as §1
# GABPA = target: T3, GABPA (Homo sapiens, UniProt Q06546 1-454)
# T3 sequence: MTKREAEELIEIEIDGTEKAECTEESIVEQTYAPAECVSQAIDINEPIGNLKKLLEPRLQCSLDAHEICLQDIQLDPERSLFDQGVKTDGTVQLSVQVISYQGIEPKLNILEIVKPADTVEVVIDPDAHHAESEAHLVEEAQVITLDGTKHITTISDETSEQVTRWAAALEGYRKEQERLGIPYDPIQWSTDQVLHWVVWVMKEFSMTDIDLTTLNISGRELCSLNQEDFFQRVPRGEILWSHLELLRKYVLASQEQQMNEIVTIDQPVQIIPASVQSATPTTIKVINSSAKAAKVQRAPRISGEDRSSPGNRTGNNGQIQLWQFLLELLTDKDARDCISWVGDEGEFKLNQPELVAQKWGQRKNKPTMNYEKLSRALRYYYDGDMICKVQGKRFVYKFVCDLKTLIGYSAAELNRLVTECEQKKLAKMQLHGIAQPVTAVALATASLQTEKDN
# Outline: as §1
# ERG = target: T4, ERG (Homo sapiens, UniProt P11308 1-479)
# T4 sequence: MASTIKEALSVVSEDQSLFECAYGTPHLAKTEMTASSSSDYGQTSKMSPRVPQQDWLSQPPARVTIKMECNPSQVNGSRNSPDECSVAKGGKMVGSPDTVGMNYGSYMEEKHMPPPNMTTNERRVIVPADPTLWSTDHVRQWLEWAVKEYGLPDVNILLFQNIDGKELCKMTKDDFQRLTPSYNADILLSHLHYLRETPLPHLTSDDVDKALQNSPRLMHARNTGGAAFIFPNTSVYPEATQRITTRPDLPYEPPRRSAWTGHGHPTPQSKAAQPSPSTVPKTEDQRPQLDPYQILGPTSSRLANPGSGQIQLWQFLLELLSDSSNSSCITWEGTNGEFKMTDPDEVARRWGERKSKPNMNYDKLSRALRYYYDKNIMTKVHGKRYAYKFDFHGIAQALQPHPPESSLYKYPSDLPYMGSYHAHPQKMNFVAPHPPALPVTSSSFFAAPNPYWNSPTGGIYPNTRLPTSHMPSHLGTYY
# Outline: as §1
# ELF1 = ELF1 (Homo sapiens, UniProt P32519 1-619)
# ELF1, sequence (P32519 whole entry): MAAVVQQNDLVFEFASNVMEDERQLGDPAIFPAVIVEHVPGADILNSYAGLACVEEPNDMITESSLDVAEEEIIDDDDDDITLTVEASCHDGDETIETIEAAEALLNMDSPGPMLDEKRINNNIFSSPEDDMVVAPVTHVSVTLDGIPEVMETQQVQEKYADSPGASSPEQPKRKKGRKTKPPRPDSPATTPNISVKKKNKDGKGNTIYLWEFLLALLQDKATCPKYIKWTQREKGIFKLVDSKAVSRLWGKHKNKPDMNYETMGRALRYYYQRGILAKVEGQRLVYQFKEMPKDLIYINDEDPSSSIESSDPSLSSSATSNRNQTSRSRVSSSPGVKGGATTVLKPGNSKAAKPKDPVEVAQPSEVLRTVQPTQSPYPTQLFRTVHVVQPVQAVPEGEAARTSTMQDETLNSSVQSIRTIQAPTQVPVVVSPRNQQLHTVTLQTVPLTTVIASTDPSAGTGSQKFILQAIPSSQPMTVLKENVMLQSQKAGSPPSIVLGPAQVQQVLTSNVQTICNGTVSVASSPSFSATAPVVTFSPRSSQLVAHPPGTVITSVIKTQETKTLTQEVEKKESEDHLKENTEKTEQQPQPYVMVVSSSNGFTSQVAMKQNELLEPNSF
# Outline: as §1
# EHF = target: T5, EHF (Homo sapiens, UniProt Q9NZC4 1-300)
# T5 sequence: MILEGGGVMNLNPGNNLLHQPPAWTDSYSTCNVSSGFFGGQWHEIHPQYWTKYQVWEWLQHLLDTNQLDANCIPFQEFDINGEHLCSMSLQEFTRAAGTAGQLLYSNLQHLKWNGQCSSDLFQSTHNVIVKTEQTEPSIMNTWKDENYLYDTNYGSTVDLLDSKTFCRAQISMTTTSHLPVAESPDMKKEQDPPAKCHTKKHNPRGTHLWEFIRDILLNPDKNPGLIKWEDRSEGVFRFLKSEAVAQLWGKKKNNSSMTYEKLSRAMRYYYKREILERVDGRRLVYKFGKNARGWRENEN
# Outline: as §1
# SPI1 = SPI1 (Homo sapiens, UniProt P17947 1-270)
# Outline: as §1
# SPIB = SPIB (Homo sapiens, UniProt Q01892 1-262)
# SPIB, sequence (Q01892 whole entry): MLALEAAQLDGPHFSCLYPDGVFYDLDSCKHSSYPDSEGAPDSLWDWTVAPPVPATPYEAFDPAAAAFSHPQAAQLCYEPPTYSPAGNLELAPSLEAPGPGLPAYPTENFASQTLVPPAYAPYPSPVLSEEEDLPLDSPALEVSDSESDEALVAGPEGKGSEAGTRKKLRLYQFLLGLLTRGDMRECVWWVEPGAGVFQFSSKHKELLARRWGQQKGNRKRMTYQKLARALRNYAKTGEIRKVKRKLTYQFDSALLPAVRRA
# Outline: as §1
# ELK3 = target: T6, ELK3 (Homo sapiens, UniProt P41970 1-407)
# T6 sequence: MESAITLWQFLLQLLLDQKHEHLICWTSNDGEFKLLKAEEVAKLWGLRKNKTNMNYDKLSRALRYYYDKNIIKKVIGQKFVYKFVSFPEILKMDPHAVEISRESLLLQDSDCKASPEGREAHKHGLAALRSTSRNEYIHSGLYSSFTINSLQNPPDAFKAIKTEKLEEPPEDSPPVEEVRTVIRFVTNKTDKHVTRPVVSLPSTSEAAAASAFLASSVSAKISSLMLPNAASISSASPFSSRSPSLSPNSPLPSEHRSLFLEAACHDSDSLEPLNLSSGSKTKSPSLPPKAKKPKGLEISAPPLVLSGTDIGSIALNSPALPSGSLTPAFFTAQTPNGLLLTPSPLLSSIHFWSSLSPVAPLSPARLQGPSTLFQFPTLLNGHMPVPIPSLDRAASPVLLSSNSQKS
# Outline: as §1
sequence,measurement,setting,value
TAAACC,binding signal,FLI1,"1.27 fold enrichment (6-mer frequency, TF over GST control)"
same,binding signal,ELK1,"1.22 fold enrichment (6-mer frequency, TF over GST control)"
same,binding signal,GABPA,"1.22 fold enrichment (6-mer frequency, TF over GST control)"
same,binding signal,ERG,"1.21 fold enrichment (6-mer frequency, TF over GST control)"
same,binding signal,ELF1,"1.26 fold enrichment (6-mer frequency, TF over GST control)"
same,binding signal,EHF,"1.17 fold enrichment (6-mer frequency, TF over GST control)"
same,binding signal,SPI1,"1.19 fold enrichment (6-mer frequency, TF over GST control)"
same,binding signal,SPIB,"1.31 fold enrichment (6-mer frequency, TF over GST control)"
same,binding signal,ELK3,"1.25 fold enrichment (6-mer frequency, TF over GST control)"
